Assay results published in PubChem BioAssay (NCATS).
Records with an inconclusive call do not appear. Activity calls are given as the source filed them. The call rests on the fitted dose curve; in most records, active means well fitted curve in the direction sought with a large enough effect; inconclusive means small, poorly fitted or top-dose-only effect, or another doubt; inactive means no such curve, though single readings can be large; an effect the other way counts as inactive or inconclusive.

Tests used:
[1] = qHTS of pediatric cancer cell lines to identify multiple opportunities for drug repurposing: Primary screen for SJ-GBM2 cells (AID 1347091)
Procedure, shortened: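 Viability measured as metabolically active cells via CellTiter-Glo luminescence following 48 hours of compound exposure, 11-point dilutions in confirmatory testing. 500-1,000 cells/well plated 5 hours before dosing; controls were DMSO and 2.3 µM bortezomib.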

[2] = qHTS of pediatric cancer cell lines to identify multiple opportunities for drug repurposing: Primary screen for A673 cells (AID 1347092); further: nearly all actives have a fitted effect of over 45% in size
Procedure, shortened: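 48 h compound exposure, A673, 500-1,000 cells/well, 37 degrees C/5% CO2. MIPE: 11-point, 0.78 nM-46 µM; NPC: 8-point, 0.59 nM-46 µM (final). Readout CellTiter-Glo luminescence after 15 min RT.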

[3] = qHTS of pediatric cancer cell lines to identify multiple opportunities for drug repurposing: Primary screen for SK-N-MC cells (AID 1347093)
Procedure, shortened: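 Metabolically active cells were quantified by ATP-dependent luminescence (CellTiter-Glo, 15 min at room temperature) following 48 h treatment. Cells had been plated at 500-1,000 per well and settled for 5 h beforehand.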

[4] = qHTS of pediatric cancer cell lines to identify multiple opportunities for drug repurposing: Primary screen for BT-37 cells (AID 1347094)
Procedure, shortened: (§1)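 Cells seeded at 500-1,000 cells/well in growth media, rested 5 hours at 37 degrees C, 5% CO2, then dosed; MIPE compounds at 11-point (from 0.78 nM) and NPC at 8-point (from 0.59 nM) final concentrations. Viability by CellTiter-Glo luminescence after 48 hours.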

[5] = qHTS of pediatric cancer cell lines to identify multiple opportunities for drug repurposing: Primary screen for U-2 OS cells (AID 1347096); further: nearly all actives have a fitted effect of over 50% in size
Procedure, shortened: (§2)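 Viability after 48 h compound treatment at 37C, 500-1,000 cells/well, read as ATP luminescence with CellTiter-Glo. Primary screens used 11-point (MIPE, 0.78 nM-46 µM) or 8-point (NPC, 0.59 nM-46 µM) final concentrations; follow-up screens used 11-point dilutions.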

[6] = qHTS of pediatric cancer cell lines to identify multiple opportunities for drug repurposing: Primary screen for SK-N-SH cells (AID 1347098); further: nearly all actives have a fitted effect of over 65% in size
Procedure, shortened: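 Cells (500-1,000/well) rested 5 h, then received compounds for 48 h; metabolically active cells were measured by CellTiter-Glo luminescence. Final concentrations spanned up to 46 µM (MIPE, 11-point) or 0.59 nM-46 µM (NPC, 8-point) in primary screens, 11-point in follow-ups.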

[7] = qHTS of pediatric cancer cell lines to identify multiple opportunities for drug repurposing: Primary screen for NB1643 cells (AID 1347099); further: nearly all actives have a fitted effect of over 50% in size
Procedure, shortened: as §1

[8] = qHTS of pediatric cancer cell lines to identify multiple opportunities for drug repurposing: Primary screen for LAN-5 cells (AID 1347100)
Procedure, shortened: as §2

[9] = qHTS of pediatric cancer cell lines to identify multiple opportunities for drug repurposing: Primary screen for Saos-2 cells (AID 1347097); further: nearly all actives have a fitted effect of over 40% in size
Procedure, shortened: as §1

[10] = qHTS of pediatric cancer cell lines to identify multiple opportunities for drug repurposing: Primary screen for NB-EBc1 cells (AID 1347095)
Procedure, shortened: as §1

Measured: Potency
Potency means the concentration at half of the fitted maximal effect.

NC(=O)C(c1ccccc1)(c1ccccc1)[C@@H]1CCN(CCc2ccc3c(c2)CCO3)C1
not listed: [9] | [10]
inactive: all other assays above

COC(=O)Nc1nc2ccc(C(=O)C3CC3)cc2[nH]1
active: [1] 0.841 µM | [2] 1.06 µM | [3] 1.06 µM | [4] 2.19 µM | [9] 0.841 µM | [8] 0.841 µM

C[N+]1(C)[C@@H]2CC(OC(=O)[C@H](CO)c3ccccc3)C[C@H]1[C@@H]1O[C@@H]12 (stereo partly drawn)
not listed: [10]
inactive: all other assays above

CCCCCCCCCCCC(=O)[O][Sn]([CH2]CCC)([CH2]CCC)[O]C(=O)CCCCCCCCCCC
not listed: [10]
inactive: all other assays above

O=C(O)c1ccccc1Nc1cccc(C(F)(F)F)c1
not listed: [3] | [10]
inactive: all other assays above

CN1CCN(c2cc3c(nn2)Oc2ccccc2N3C)CC1
not listed: [10]
inactive: all other assays above

CCCCCCOc1ccccc1C(N)=O
not listed: [3]
inactive: all other assays above

O=C(OCc1ccccc1)c1ccccc1
not listed: [10]
inactive: all other assays above

CCCCCCCCCCCCCCCC(=O)OC(C)C
not listed: [10]
inactive: all other assays above

O=C(O)Cc1ccc(-c2ccccc2)cc1
not listed: [10]
inactive: all other assays above

CC(C(=O)O)c1ccc(C(=O)c2cccs2)cc1 (stereo not drawn)
not listed: [9] | [10]
inactive: all other assays above

O=C(O)Cc1ccc2c(c1)C(=O)c1ccccc1CO2
not listed: [10]
inactive: all other assays above

C=CCCCCCCCCC(=O)O
not listed: [10]
inactive: all other assays above

CCCSc1ccc2nc(NC(=O)OC)[nH]c2c1
active: [1] 0.422 µM | [2] 0.841 µM | [3] 0.841 µM | [4] 2.46 µM | [9] 4.22 µM | [8] 1.19 µM

COc1cc2c3cc1Oc1cc(ccc1O)C[C@@H]1c4c(cc(OC)c(O)c4Oc4ccc(cc4)C[C@@H]3N(C)CC2)CC[N+]1(C)C
not listed: [3]
inactive: all other assays above

CCC1C(=O)OCC1Cc1cncn1C (stereo not drawn)
not listed: [10]
inactive: all other assays above

CC(=O)SCC(CC(=O)c1ccc(C)cc1)C(=O)O (stereo not drawn)
not listed: [9] | [10]
inactive: all other assays above

CC1(C)S[C@@H]2[C@H](NC(=O)[C@H](N)c3ccccc3)C(=O)N2[C@H]1C(=O)O
not listed: [10]
inactive: all other assays above

COc1cccc2c1C(=O)c1c(O)c3c(c(O)c1C2=O)C[C@@](O)(C(=O)CO)C[C@@H]3O[C@H]1C[C@H](N)[C@H](O[C@@H]2CCCCO2)[C@H](C)O1
active: [1] 1.33 µM | [2] 1.06 µM | [3] 0.211 µM | [4] 0.246 µM | [9] 2.66 µM | [6] 0.097 µM | [7] 0.596 µM | [8] 0.266 µM

Oc1c(Br)cc(Br)c2cccnc12
inactive: [5]
active: [1] 11.9 µM | [2] 3.35 µM | [3] 10.6 µM | [10] 10.6 µM | [9] 11.9 µM

CCCCC1C(=O)N(c2ccccc2)N(c2ccc(O)cc2)C1=O (stereo not drawn)
active: [1] 10.6 µM | [2] 10.6 µM | [3] 2.66 µM | [10] 2.99 µM | [9] 16.8 µM | [7] 6.68 µM | [8] 5.96 µM

c1ccc2sc(SSc3nc4ccccc4s3)nc2c1
not listed: [2] | [10]
inactive: all other assays above

Cc1cc(O)c2ccccc2c1O
active: [2] 10.6 µM | [3] 21.1 µM | [6] 34.4 µM | [7] 18.8 µM

O=c1[nH]c2ccccc2n1CCCN1CCN(C(c2ccccc2)c2ccccc2)CC1
inactive: [5] | [7]
active: [6] 24.4 µM

[O-][n+]1ccccc1SSc1cccc[n+]1[O-]
active: [2] 0.0731 µM | [3] 0.058 µM | [4] 3.01 µM | [5] 0.231 µM | [9] 0.092 µM | [6] 0.067 µM | [7] 0.092 µM

COc1cc(NC(C)CCCN)c2ncccc2c1 (stereo not drawn)
active: [9] 23.7 µM | [6] 17.2 µM
inactive: [1] | [8]

O=C(CS)Nc1ccccc1
inactive: [4] | [5] | [6]

O=C1CN(/N=C/c2ccc([N+](=O)[O-])o2)C(=O)N1
not listed: [2]
inactive: all other assays above

CCCC(=O)OC[C@@H](OC(=O)CCC)[C@@H](OC(=O)CCC)[C@H](Cn1c2nc(=O)[nH]c(=O)c-2nc2cc(C)c(C)cc21)OC(=O)CCC
inactive: [1] | [5] | [6] | [7]

CCOc1ccc2nc(S(N)(=O)=O)sc2c1
inactive: [1] | [5] | [6] | [7] | [8]

COC(=O)C1=C(C)NC(C)=C(C(=O)OCC(C)C)C1c1ccccc1[N+](=O)[O-] (stereo not drawn)
inactive: [1] | [9]

S=c1[nH]c2ccccc2s1
active: [2] 19.3 µM
not listed: [3] | [7] | [10]
inactive: all other assays above

O=Cc1ccc(O)c(O)c1O
inactive: [1] | [4] | [10]

CN(C)c1ccc(N=NS(=O)(=O)O)cc1
inactive: [1] | [4] | [5] | [6]

Cc1nc2ccccc2n1Cc1ccc(Cl)cc1
inactive: [1] | [5]
active: [3] 18.8 µM

Nc1nc2ccc([N+](=O)[O-])cc2s1
inactive: [1] | [2] | [9] | [8]

CN(C)c1ccc(C(=C2C=CC(=[N+](C)C)C=C2)c2ccccc2)cc1
active: [2] 0.0422 µM | [3] 0.0531 µM | [4] 0.0978 µM | [5] 1.33 µM | [9] 0.0531 µM | [6] 1.09 µM | [7] 0.133 µM

Nc1ccc([N+](=O)[O-])cc1O
inactive: [5] | [6]
active: [2] 0.001 µM | [3] 0.001 µM | [10] 15.4 µM

CCCOC(=O)c1ccc(O)cc1
not listed: [2] | [9] | [10]
inactive: all other assays above

C#CC1(O)CC[C@H]2[C@@H]3CCC4=CCCC[C@@H]4[C@H]3CC[C@@]21C (stereo partly drawn)
active: [6] 24.4 µM
inactive: [1] | [4] | [8]

c1ccc(CCNc2nc(-c3ccccc3)cs2)cc1
inactive: [3] | [4] | [5] | [7] | [8]

CCCCCCCC/C=C/C(=O)O
active: [3] 42.2 µM
not listed: [2] | [6] | [7]
inactive: all other assays above

CC(C)OC(=O)c1cc(C(=O)OC(C)C)cc([N+](=O)[O-])c1
not listed: [3] | [10]
inactive: all other assays above

O=c1cc(-c2ccccc2)oc2ccccc12
inactive: [1] | [3] | [8]

CC(C(=O)O)c1ccc2c(c1)[nH]c1ccc(Cl)cc12 (stereo not drawn)
not listed: [3] | [6] | [10]
inactive: all other assays above

CC(C(=O)O)c1ccc(C(=O)c2ccccc2)s1 (stereo not drawn)
not listed: [1]
inactive: all other assays above

Cc1c(C(=O)O)c(O)cc2c1C(=O)c1c(O)c([C@@H]3O[C@H](CO)[C@@H](O)[C@H](O)[C@H]3O)c(O)c(O)c1C2=O
inactive: [2] | [5] | [6] | [7]

COC(=O)C1=C(C)NC(C)=C(C(=O)OCC(C)=O)C1c1ccccc1[N+](=O)[O-] (stereo not drawn)
inactive: [5] | [8]
active: [3] 13.3 µM

C#C[C@]1(O)CC[C@H]2[C@@H]3CCc4cc(O)ccc4[C@H]3CC[C@@]21C
inactive: [5]
active: [2] 26.6 µM | [3] 4.73 µM | [9] 8.41 µM

O=C(O)c1cc(O)c(O)c(O)c1
not listed: [2] | [9] | [10]
inactive: all other assays above
